Shown are actives, neighbours in structure and some others; about 6.5% of the full set was active somewhere.
HT1080NT lethal: qHTS for induction of synthetic lethality in tumor cells producing 2HG: qHTS for the HT-1080-NT fibrosarcoma cell line; 360,000 tested, 1.6% active; Potency, µM (doses to about 46.1 µM), for the others: at the top dose activity, negative = less viability, usual class: cytotoxic; HT-1080-NT fibrosarcoma viability, CellTiter-Glo ATP luminescence, 48 h;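 also: NT is the 2HG producing partner of a matched IDH1 knockdown line; potency is read from the fitted curve at half-maximal effect; 0% = DMSO-treated cells and -100% = media-only wells without cells; nearly all actives have a fitted effect of over 55% in size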
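Toxicity toward the 2HG-producing NT line was scored as %Activity, normalised to DMSO and no-cell wells, from CellTiter-Glo luminescence after 48 hours' treatment.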
Giardia kill: Small Molecules that selectively kill Giardia lamblia: qHTS. Giardia lamblia trophozoite viability. activity change, % at 7.66 µM, hits read low. 340,000 tested, 0.15% active. AID 540267, 2011; in the data active = activity change below about -80%; inconclusive = between about -30% and that limit;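 also: parasites exposed to compound for two days anaerobically before the ATP read; % is scaled to controls: 0 for no effect and ±100 for the full control effect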
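Luminescence from cellular ATP indicates surviving trophozoites (100 cells/well) following 48 hrs anaerobic compound treatment at 37 deg C; signal develops 15-30 min at room temperature.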
HepG2 viability: qHTS for Inhibitors of TGF-b: Cytotox Counterscreen | Potency, µM (top dose mostly 46.1 µM), for the others: at the highest dose activity change, negative = cytotoxicity, usual class: cytotoxic | HepG2 CAGA-GFP viability, ATP luminescence, 18 h | 410,000 tested, 0.76% active; also: potency is read from the fitted curve at half-maximal effect
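CellTiter-Glo luminescence gave cytotoxicity after 18 hours at 37 degrees C. The cells were HepG2 CAGA-GFP in 1% FBS DMEM, stimulated with 500 pg/mL TGF-beta after compound addition. %Activity was normalised to no-cell wells (complete cell-killing) and DMSO (no toxicity), and curves were fitted and classified.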
HT1080 IDH1KD tx: qHTS for induction of synthetic lethality in tumor cells producing 2HG: qHTS for the HT-1080-IDH1KD cell line; HT-1080 IDH1 knockdown viability, ATP luminescence, 48 h; Potency, µM (doses to about 46.1 µM), without a hit: at the top dose activity, negative = toxicity, hits mostly cytotoxic; 360,000 tested, 2% active; AID 686971, 2013;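 also: potency is read from the fitted curve at half-maximal effect; 0% = DMSO wells and -100% = cell-free medium wells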
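Luminescent ATP read-out (CellTiter-Glo, 10 min at room temperature) after 48 h compound exposure at 37 °C gave viability of IDH1-knockdown HT-1080 cells. Activity was normalised to DMSO and cell-free wells, then fitted as concentration-response curves.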
TGFb SMAD3 inh: qHTS for Inhibitors of TGF-b; HepG2 CAGA-GFP TGF-b/SMAD3 reporter, GFP fluorescence, 18 h; TGF-beta stimulated, 500 pg/mL final; Potency, µM (series often up to 46.1 µM), without a hit: top-dose activity, negative = inhibition, hits mostly inhibitors; AID 588855, 2011; 410,000 tested, 1.2% active; also: potency is read from the fitted curve at half-maximal effect; % is scaled to controls: 0 for no effect and ±100 for the full control effect; nearly all actives have a fitted effect of over 65% in size
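HEPG2 CAGA-GFP cells (1000/well, DMEM with 1% FBS) were pre-incubated 2 h at 37 degrees C, given compound by pin tool, then stimulated with TGF-beta at 500 pg/mL final for 18 h before per-cell GFP fluorescence imaging.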
IL-1B inflam inh: qHTS for Inhibitors of Inflammasome Signaling: IL-1-beta AlphaLISA Primary Screen; 360,000 tested, 4.7% active; activity change, % at 57.5 µM; THP-1 LPS/ATP IL-1B secretion, AlphaLISA, 16 h; active compounds read low; in the data active = activity change below about -50%; inconclusive = mostly about -30% to -49%; also: % is scaled to controls: 0 for no effect and ±100 for the full control effect
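THP-1 cells pretreated 1 hr with compounds (up to 57.5 uM final), then stimulated with LPS (250 ng/mL final) plus ATP (1.25 mM final); secreted IL-1B measured by AlphaLISA after 16 hr, decreased signal indicating inhibition.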
* hit, by the source's call. Unless noted, calls follow the shape of the dose curve; as a rule, active = well fitted curve in the direction sought with a large enough effect; inconclusive = small, poorly fitted or top-dose-only effect, or another doubt; inactive = no such curve, though single readings can be large; an effect the other way counts as inactive or inconclusive.

What do the screens show for `CS(=O)(=O)c1oc(-c2ccc(F)cc2)nc1S(=O)(=O)c1ccc(Cl)cc1`?
HepG2 viability: 5µM*; TGFb SMAD3 inh: 3.2µM*

What do the screens show for `O=c1/c(=C\c2cccnc2)sc2nc3ccccc3n12`?
HT1080NT lethal: 24%; Giardia kill: -19; HepG2 viability: -2%; HT1080 IDH1KD tx: 8%; TGFb SMAD3 inh: -2%; IL-1B inflam inh: 19

What do the screens show for `Cc1cc(C)cc(N(CC(=O)NC2CCCCC2)C(=O)CCCC(=O)Nc2ccccn2)c1`?
HT1080NT lethal: -4%; Giardia kill: -4; HepG2 viability: 11µM*; HT1080 IDH1KD tx: -10%; TGFb SMAD3 inh: -16%; IL-1B inflam inh: -15

Results for COC(=O)c1ccc(COc2ccccc2/C=C(\C#N)C(=O)Nc2c(C)cccc2C)cc1 ?
HT1080NT lethal: 18µM*; Giardia kill: 23; HepG2 viability: -73%; HT1080 IDH1KD tx: 18µM*; TGFb SMAD3 inh: inconclusive; IL-1B inflam inh: -79*

What do the screens show for `Cc1ccc([N+](=O)[O-])c(C(=O)Nc2cccnc2Cl)c1`?
HT1080NT lethal: 9%; Giardia kill: inconclusive; HepG2 viability: -10%; HT1080 IDH1KD tx: 2%; TGFb SMAD3 inh: -4%; IL-1B inflam inh: 13

How did CCCCN=c1scc(-c2ccc3c(c2)NC(=O)CO3)n1N=C1CCCC1 do in these assays?
HT1080NT lethal: inconclusive; Giardia kill: -12; HepG2 viability: -25%; HT1080 IDH1KD tx: inconclusive; TGFb SMAD3 inh: inconclusive; IL-1B inflam inh: inconclusive

Results for O=C(CCn1ccc2ccccc21)NC1CCCc2ccccc21 (stereo not drawn) ?
HT1080NT lethal: -11%; Giardia kill: -1; HepG2 viability: 7%; HT1080 IDH1KD tx: -20%; TGFb SMAD3 inh: 8%; IL-1B inflam inh: 4

Results for Cc1ccc(S(=O)(=O)NCCC(=O)N(C)Cc2cccs2)cc1 ?
HT1080NT lethal: -2%; Giardia kill: 4; HepG2 viability: -6%; HT1080 IDH1KD tx: -1%; TGFb SMAD3 inh: 10%; IL-1B inflam inh: 0

How did CCOc1ccc(NC(=O)Nc2cccn(Cc3ccccc3)c2=O)cc1 do in these assays?
HT1080NT lethal: inconclusive; Giardia kill: 11; HepG2 viability: -8%; HT1080 IDH1KD tx: inconclusive; TGFb SMAD3 inh: -26%; IL-1B inflam inh: -74*

How did COc1ccccc1Cn1c(=S)[nH]c2cc(C(=O)NCCCN3CCOCC3)ccc2c1=O do in these assays?
HT1080NT lethal: 16µM*; Giardia kill: -8; HepG2 viability: -21%; HT1080 IDH1KD tx: inconclusive; TGFb SMAD3 inh: -1%; IL-1B inflam inh: 44

What do the screens show for `CC(C)C(C(=O)Nc1nccs1)N1C(=O)c2ccccc2C1=O` (stereo not drawn)?
HT1080NT lethal: 15%; Giardia kill: -12; HepG2 viability: 6.3µM*; HT1080 IDH1KD tx: 0%; TGFb SMAD3 inh: 0%; IL-1B inflam inh: 5

Results for COc1ccc(-c2cc(C(F)(F)F)nc(SCCC(=O)Nc3ccc(NC(C)=O)cc3)n2)cc1 ?
HepG2 viability: -5%; TGFb SMAD3 inh: 4%

Results for CCOc1ccccc1C(=O)NCC(=O)OCC(=O)c1ccc2c(c1)OCCO2 ?
HT1080NT lethal: 21%; Giardia kill: -8; HepG2 viability: 1%; HT1080 IDH1KD tx: 11%; TGFb SMAD3 inh: 2%; IL-1B inflam inh: -3

What do the screens show for `Cc1cc(Cl)c(OCCOCCN2CCCC(C)C2)c(Br)c1` (stereo not drawn)?
HT1080NT lethal: 18µM*; Giardia kill: 19; HepG2 viability: -7%; HT1080 IDH1KD tx: inconclusive; TGFb SMAD3 inh: -9%; IL-1B inflam inh: -15

Results for COc1ccc(CCN=C(N)NS(=O)(=O)c2ccc(F)cc2)cc1OC ?
HT1080NT lethal: -3%; Giardia kill: -12; HepG2 viability: -5%; HT1080 IDH1KD tx: -10%; TGFb SMAD3 inh: 5%; IL-1B inflam inh: 0

How did COc1ccc(C(=O)N2CCn3c(C)ccc3C2C)cc1 (stereo not drawn) do in these assays?
HT1080NT lethal: 15%; Giardia kill: 5; HepG2 viability: -9%; HT1080 IDH1KD tx: 7%; TGFb SMAD3 inh: inconclusive; IL-1B inflam inh: -11

Results for CCCC(O)(c1ccccc1)C(CN1CCOCC1)c1ccccc1 (stereo not drawn) ?
HT1080NT lethal: 6%; Giardia kill: 9; HepG2 viability: -1%; HT1080 IDH1KD tx: 12%; TGFb SMAD3 inh: 0%; IL-1B inflam inh: 26

What do the screens show for `CCOc1ccccc1C(=O)N1CCOCC1`?
HT1080NT lethal: -4%; Giardia kill: 11; HepG2 viability: -4%; HT1080 IDH1KD tx: 0%; TGFb SMAD3 inh: 5%; IL-1B inflam inh: 8

How did CCn1cc(C(=O)OCC(=O)c2cc(C)n(-c3cccc(C(F)(F)F)c3)c2C)c(=O)c2ccc(C)nc21 do in these assays?
HT1080NT lethal: -3%; Giardia kill: -21; HepG2 viability: -3%; HT1080 IDH1KD tx: 2%; TGFb SMAD3 inh: -21%; IL-1B inflam inh: -66*

How did C=C1C(=O)[C@]23C[C@H]1CCC2[C@@]1(C)C(C[C@@H]3O)[C@](C)(C(=O)OC)CC[C@@H]1OC(C)=O (stereo partly drawn) do in these assays?
HT1080NT lethal: 2.6µM*; HepG2 viability: 5.6µM*; HT1080 IDH1KD tx: 1.2µM*; TGFb SMAD3 inh: 1µM*; IL-1B inflam inh: -116*

Results for Cc1ccc(NC(=S)N(CCCN(C)C)Cc2cc3cc4c(cc3[nH]c2=O)OCO4)cc1 ?
HT1080NT lethal: -2%; Giardia kill: -14; HepG2 viability: 0%; HT1080 IDH1KD tx: 6%; TGFb SMAD3 inh: -2%; IL-1B inflam inh: -2

What do the screens show for `O=c1ccc(-c2n[nH]c(=S)n2-c2ccc(F)c(Cl)c2)n[nH]1`?
HT1080NT lethal: -20%; Giardia kill: 18; HepG2 viability: -4%; HT1080 IDH1KD tx: -3%; TGFb SMAD3 inh: 10%; IL-1B inflam inh: 4

Results for O=C(COc1ccc2ccccc2c1)Nc1nnc(-c2ccco2)s1 ?
HT1080NT lethal: 7%; Giardia kill: -6; HepG2 viability: 12%; HT1080 IDH1KD tx: 12%; TGFb SMAD3 inh: 3%; IL-1B inflam inh: 7

Results for Cc1ccc(NC(=O)C(C)OC(=O)Cn2[nH]c(=O)c3ccccc3c2=O)cc1 (stereo not drawn) ?
HT1080NT lethal: -10%; Giardia kill: -13; HepG2 viability: -31%; HT1080 IDH1KD tx: -2%; TGFb SMAD3 inh: 7%; IL-1B inflam inh: 6

How did C[C@@H]1CN([C@@H](C)CO)S(=O)(=O)c2ccc(Br)cc2O[C@H]1CN(C)Cc1ccc(-c2ccccc2)cc1 do in these assays?
HT1080NT lethal: inconclusive; HepG2 viability: -63%; HT1080 IDH1KD tx: 21µM*; TGFb SMAD3 inh: inconclusive; IL-1B inflam inh: -28
